# Rows were chosen to be rich in hits. Some 7.6% of all compounds tested hit in one or more screens of this group.
# KB-V1 MDR tox: kills drug-selected multidrug resistant KB-V1 cells. KB-V1 MDR cells viability, CellTiter-Glo, 72 h. Potency, µM (series often up to 46.1 µM), most hits filed as cytotoxic. actives 3.4% (n = 400,000). AID 1347076; further: potency means the concentration at half of the fitted maximal effect; on the % scale 0 is the no-effect control and ±100 the full control effect; nearly all actives have a fitted effect of over 60% in size
#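 Cytotoxicity via CellTiter-Glo luminescence after 72 h compound exposure at 37 degrees C. Cells: drug-selected KB-V1 line, DMEM phenol-red free plus 10% FBS. Compounds tested at multiple concentrations; normalized data fitted to concentration-effect curves.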
# KB-3-1 cytotox: kills parental KB-3-1 adenocarcinoma cells; KB-3-1 viability, CellTiter-Glo ATP luminescence, 72 h; AID 1347075; Potency, µM (top dose mostly 46.1 µM), most hits filed as cytotoxic; actives 1.4% (n = 400,000); further: potency means the concentration at half of the fitted maximal effect; on the % scale 0 is the no-effect control and ±100 the full control effect; nearly all actives have a fitted effect of over 60% in size
#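 Viability of parental KB-3-1 cells, measured by CellTiter-Glo luminescence, followed a 72 h incubation at 37 °C with pinned compounds in phenol-red-free DMEM containing 10% FBS.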
# KCNH2 3.1 inh: inhibitors of human KCNH2 3.1 potassium channel isoform. U2OS KCNH2 3.1, thallium flux FluxOr; hits give low values. activity change, % (tested at about 1.8 µM). actives 0.95% (n = 340,000);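 active means maximum activity change below -70%; inconclusive means maximum activity change from -70% to -50%; inactive means maximum activity change above -50%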;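 further: thallium influx rate constant from kinetic fluorescence after stimulation buffer; on the % scale 0 is the no-effect control and ±100 the full control effect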
#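 We transduce U2OS cells with the mutant 3.1 virus, culture them overnight, load FluxOr with Red40 quencher for 45 min, then add stimulation buffer and read kinetically for 2 min to derive a normalized rate constant.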
# MCF10A rerep: DNA re-replication induction in MCF 10a cells | MCF 10A DNA re-replication, Hoechst nuclear intensity, 48 h | Potency, µM (doses to about 46.1 µM), without a hit: at the top dose activity, positive = re-replication, usual class: activators | actives 2.9% (n = 350,000) | AID 624296; further: potency means the concentration at half of the fitted maximal effect; % of control where 0% means no effect; nearly all actives have a fitted effect of over 50% in size
# hERG WT inh: inhibitors of human wildtype KCNH2 potassium channel | Q12809 | U2OS, BacMam KCNH2, thallium flux FluxOr; hits give low values | activity change, % at 1.84 µM | actives 0.37% (n = 340,000) | AID 720551;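 active means maximum activity change below -70%; inconclusive means maximum activity change between -70% and -50%; inactive means maximum activity change above -50%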; further: on the % scale 0 is the no-effect control and ±100 the full control effect
#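 U2OS cells were transduced with wild-type KCNH2 virus (2.03 x 10^8 / mL) for 4 h at room temperature, then cultured overnight at 37 C. Thallium flux was read with FluxOr dye. Rate constants were normalized to DMSO controls.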
# SW480 rerep: induces DNA re-replication in SW480 colon adenocarcinoma cells | AID 624297 | SW480 DNA re-replication, Hoechst DNA content imaging, 48 h | actives 1.8% (n = 340,000) | Potency, µM (titrated, usually from 46.1 µM), for inactives: at the highest dose re-replication activation, hits mostly activators; further: potency means the concentration at half of the fitted maximal effect; % of control where 0% means no effect; nearly all actives have a fitted effect of over 55% in size
#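 Per well, 250 cells were exposed to pinned compound for 48 hr. Nuclear DNA was visualised with Hoechst (40 min, 37 C) and total object intensity recorded by fluorescence scanning.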
# The depositor's hits bear a star; i = inactive; ? = inconclusive; . = no result given; [ ] = another dose, or the depositor's remark. Unless noted, the call rests on the fitted dose curve; in most records, active means well fitted curve in the direction sought with a large enough effect; inconclusive means small, poorly fitted or top-dose-only effect, or another doubt; inactive means no such curve, though single readings can be large; an effect the other way counts as inactive or inconclusive.
SMILES,KB-V1 MDR tox,KB-3-1 cytotox,KCNH2 3.1 inh,MCF10A rerep,hERG WT inh,SW480 rerep
CCN1C(=O)c2cccc3c(S(=O)(=O)NCCc4c[nH]c5ccccc45)ccc1c23,i,i,4,10%,5,-2%
COc1ccc(C(=O)/C=C/c2ccccc2)c(O)c1,i,i,-2,?,-3,?
Cn1ccc2c(N3CCCCCC3)cc3c(c21)C1CCC3C1 (stereo unspecified),i,i,.,.,.,.
CN(C)CC(O)c1ccc(C=Cc2ccc(Cl)cc2)cc1 (stereo unspecified),?,?,-110*,?,0,4%
CN1CCC(N(C)C(=O)/C=C/c2cn(-c3ccccc3)nc2-c2cccs2)CC1,21µM*,i,2,?,1,3%
O=C(NCCc1ccccc1)C1CCN(S(=O)(=O)N2CCOCC2)CC1,i,i,-3,1%,-104*,-21%
CCN(CC)c1nc(N)c(C#N)c(CC#N)c1C#N,?,i,-8,?,-9,-26%
Cc1ccc(OCC(=O)N/N=C\c2ccncc2)c(C)c1,i,i,6,1%,.,?
CC(C)CC(c1nnnn1CC1CCCO1)N1CCN(c2cccc(Cl)c2)CC1 (stereo unspecified),i,?,-5,?,1,?
C[C@H](CO)N1C[C@H](C)[C@@H](CN(C)Cc2ccc(Oc3ccccc3)cc2)Oc2ccc(NC(=O)Cn3cnnn3)cc2C1=O,i,i,10,?,-273*,-12%
COc1ccc([C@@H]2Sc3cc(OC)ccc3N(CCN(C(C)C)C(C)C)C(=O)[C@H]2OC(C)=O)cc1,?,i,-100*,6%,-90*,13%
CCCCCn1cnc2sc(-c3ccccc3)cc2c1=O,?,i,-17,?,4,3%
O=c1c2ccccc2nc(N/N=C/c2c(O)ccc3ccccc23)n1O,i,?,-15,3.3µM*,4,?
COC(=O)C1=CN(C2CC2)C=C(C(=O)OC)C1c1ccc(C(=O)OC)cc1,7.3µM*,i,5,?,8,4%
Cc1occc1-c1nnc(-c2cc([N+](=O)[O-])cc([N+](=O)[O-])c2)o1,i,i,1,0%,4,13µM*
CC1CCCN(S(=O)(=O)c2cc3c(cc2Cl)NC(=O)CO3)C1 (stereo unspecified),i,i,.,.,.,.
COC(=O)c1cccc(C(=O)Nc2ccc(C)cc2Br)n1,15µM*,i,-3,5%,6,-11%
Cc1ccc(Nc2nnc(SC3CCOC3=O)s2)c(C)c1 (stereo unspecified),i,i,2,1%,-10,0%
COc1cc(NC(=O)c2cc(-c3ccco3)on2)c(OC)cc1Cl,i,i,-81*,6%,-26,-2%
Nc1c(N(CCC2=CCCCC2)C(=O)COc2ccc(F)cc2Cl)c(=O)[nH]c(=O)n1Cc1ccccc1,?,8.2µM*,-38,12µM*,32,0%
CCOC(=O)C1(C)CCCN(C(=O)c2ccc(C#N)cc2)C1 (stereo unspecified),i,i,.,.,.,.
COc1cccc(CN(C)C(=O)c2cc(S(=O)(=O)NCc3ccccc3)ccc2C)c1OC,18µM*,i,5,2%,-10,-7%
Cc1ccc(S(=O)(=O)N2CCN(C(=O)CCC(=O)Nc3ccc(Br)c(C)c3)CC2)cc1,13µM*,i,-10,-2%,6,0%
O=C(CSc1nnc(NC2CCCCC2)s1)Nc1ccc(N2CCOCC2)cc1,5.8µM*,i,3,16%,3,-3%
O=C1CC(N(CCc2ccccc2)C(=S)Nc2ccccc2)C(=O)N1c1ccc(F)cc1 (stereo unspecified),i,?,-80*,18µM*,-2,22%
C=CCn1c(=O)c(C(=O)NCc2ccccc2Cl)c(O)c2ccccc21,i,?,-3,23µM*,2,-50%
CCCCc1c(-c2ccccc2OC)ncn1CCc1ccccc1Cl,18µM*,?,.,.,.,.

# Screens from PubChem.
